Measurements published in the supplement of paper PMC8371130.
Where a name gives a salt, the structure may show the parent alone.

System: HL-1
Assay: relative cell viability (CellTiter-Glo) vs DMSO control (% of DMSO control); higher = more viable cells
Procedure, shortened: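 Plating of HL-1 mouse atrial cardiomyocytes at 1000 cells per well in 384-well plates was done together with compounds at 40, 200, 1000 or 5000 nM in 0.01% DMSO. A day later the cells faced 48 h of 1% O2 and then 24 h of reoxygenation, or matching normoxia. Viability was measured via CellTiter-Glo luminescence and set relative to vehicle-treated control cells.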

[1] = oxygen condition: hypoxia 48 h (1% O2) + reoxygenation 24 h, 40 nM
[2] = oxygen condition: hypoxia 48 h (1% O2) + reoxygenation 24 h, 200 nM
[3] = oxygen condition: hypoxia 48 h (1% O2) + reoxygenation 24 h, 1000 nM
[4] = oxygen condition: hypoxia 48 h (1% O2) + reoxygenation 24 h, 5000 nM
[5] = oxygen condition: normoxia 72 h, 40 nM
[6] = oxygen condition: normoxia 72 h, 200 nM
[7] = oxygen condition: normoxia 72 h, 1000 nM
[8] = oxygen condition: normoxia 72 h, 5000 nM

SMILES | relative cell viability [1] | relative cell viability [2] | relative cell viability [3] | relative cell viability [4] | relative cell viability [5] | relative cell viability [6] | relative cell viability [7] | relative cell viability [8]
Nc1[nH]cnc2ncnc1-2 [Adenine sulfate] | 101 | 101 | 105 | 111 | 113 | 105 | 110 | 113
COc1nc(C)nc(Cl)c1NC1=NCCN1 [Moxonidine] | 103 | 97.1 | 99.6 | 112 | 110 | 103 | 107 | 111
Cc1cnc(C(=O)O)c[n+]1[O-] [Acipimox] | 105 | 104 | 109 | 116 | 101 | 104 | 107 | 108
COCCc1ccc(OCC(O)CNC(C)C)cc1 (stereo not given) [Metoprolol tartrate] | 101 | 98 | 105 | 111 | 77.9 | 103 | 103 | 111
CC(C)n1c(/C=C/C(O)CC(O)CC(=O)O)c(-c2ccc(F)cc2)c2ccccc21 (stereo not given) [Fluvastatin sodium] | 88.9 | 57.3 | 17.3 | 3.7 | 101 | 83.5 | 28.6 | 4.76
CN(N=O)C(=O)N[C@@H](C=O)[C@@H](O)[C@H](O)[C@H](O)CO [Streptozotocin] | 103 | 103 | 99.8 | 109 | 99.9 | 109 | 104 | 102
NC(=O)c1ncn([C@@H]2O[C@H](CO)[C@@H](O)[C@H]2O)c1O [Mizoribine] | 103 | 109 | 115 | 108 | 111 | 104 | 103 | 110
CN(C)CCc1c[nH]c2ccc(CS(=O)(=O)N3CCCC3)cc12 [Almotriptan malate] | 98 | 99 | 97.6 | 91.9 | 98.2 | 103 | 102 | 52.1
CCCc1nc(C(C)(C)O)c(C(=O)OCc2oc(=O)oc2C)n1Cc1ccc(-c2ccccc2-c2nnn[nH]2)cc1 [Olmesartan medoxomil] | 93.8 | 99.2 | 94.7 | 105 | 97 | 98.2 | 96.7 | 95.7
CCc1c2c(nc3ccc(OC(=O)N4CCC(N5CCCCC5)CC4)cc13)-c1cc3c(c(=O)n1C2)COC(=O)[C@]3(O)CC [Irinotecan HCl Trihydrate] | 89 | 95.6 | 64.6 | 40.2 | 99 | 83.5 | 62.5 | 40.2
C=C1/C(=C\C=C2/CCC[C@]3(C)[C@@H]([C@H](C)/C=C/[C@H](C)C(C)C)CC[C@@H]23)C[C@@H](O)C[C@@H]1O [Doxercalciferol] | 89.5 | 88 | 93.7 | 88.7 | 106 | 99 | 103 | 52.4
COC(=O)[C@H]1[C@H]2C[C@@H]3c4[nH]c5cc(OC)ccc5c4CCN3C[C@H]2C[C@@H](OC(=O)c2cc(OC)c(OC)c(OC)c2)[C@@H]1OC [Reserpine] | 112 | 106 | 107 | 110 | 102 | 103 | 103 | 113
CC(CN(C)C)CN1c2ccccc2CCc2ccccc21 (stereo not given) [Trimipramine Maleate] | 103 | 105 | 111 | 111 | 99.2 | 101 | 102 | 94.2
CCCS(=O)(=O)Nc1ccc(F)c(C(=O)c2c[nH]c3ncc(-c4ccc(Cl)cc4)cc23)c1F [Vemurafenib] | 102 | 111 | 107 | 111 | 104 | 96.2 | 106 | 118
[I-].[K+] [Potassium iodide] | 103 | 104 | 102 | 108 | 106 | 104 | 106 | 109
COc1ccccc1OCC(O)CN1CCN(CC(=O)Nc2c(C)cccc2C)CC1 (stereo not given) [Ranolazine] | 85 | 102 | 98 | 112 | 105 | 102 | 107 | 118
Cc1ccc(Nc2nccc(N(C)c3ccc4c(C)n(C)nc4c3)n2)cc1S(N)(=O)=O [Pazopanib] | 104 | 108 | 102 | 116 | 92.7 | 102 | 110 | 110
CNCCC(Oc1ccc(C(F)(F)F)cc1)c1ccccc1 (stereo not given) [Fluoxetine  HCl] | 103 | 109 | 114 | 110 | 104 | 114 | 106 | 114
N[C@@H](Cc1cc(I)c(Oc2cc(I)c(O)c(I)c2)c(I)c1)C(=O)O [L-Thyroxine] | 98.5 | 101 | 99.6 | 110 | 108 | 101 | 99.3 | 109
CN(C)/N=N/c1[nH]cnc1C(N)=O [Dacarbazine] | 97.5 | 107 | 110 | 113 | 105 | 106 | 107 | 113

SMILES | relative cell viability [1] | relative cell viability [2] | relative cell viability [3] | relative cell viability [4] | relative cell viability [5] | relative cell viability [6] | relative cell viability [7] | relative cell viability [8]
CCCCc1oc2ccc(NS(C)(=O)=O)cc2c1C(=O)c1ccc(OCCCN(CCCC)CCCC)cc1 [Dronedarone HCl] | 99.9 | 99.6 | 102 | 105 | 99.8 | 110 | 102 | 95
CNS(=O)(=O)CCc1ccc2[nH]cc(C3CCN(C)CC3)c2c1 [Naratriptan HCl] | 97.1 | 103 | 105 | 108 | 103 | 103 | 97.6 | 111
COc1nc(N)nc2c1ncn2[C@@H]1O[C@H](CO)[C@@H](O)[C@@H]1O [Nelarabine] | 113 | 114 | 112 | 112 | 111 | 112 | 108 | 111
NC(=O)c1ncn([C@@H]2O[C@H](CO)[C@@H](O)[C@H]2O)c1N [Acadesine] | 90.2 | 102 | 102 | 116 | 103 | 103 | 110 | 117
NS(=O)(=O)c1cc(Cl)c(Cl)c(S(N)(=O)=O)c1 [Dichlorphenamide] | 109 | 106 | 103 | 115 | 105 | 102 | 103 | 109
C[C@@H]1CC(=O)NN=C1c1ccc(NN=C(C#N)C#N)cc1 [Levosimendan] | 101 | 103 | 102 | 108 | 95.9 | 103 | 105 | 103
CN(CCOc1ccc(CC2SC(=O)NC2=O)cc1)c1ccccn1 (stereo not given) [Rosiglitazone] | 104 | 104 | 98.3 | 104 | 99.2 | 105 | 98.4 | 104
O=C(O)c1cc(=O)c2ccccc2o1 [Chromocarb] | 103 | 105 | 109 | 110 | 111 | 103 | 107 | 115
CO[C@H]1O[C@@H]2O[C@@]3(C)CC[C@H]4[C@H](C)CC[C@@H]([C@H]1C)[C@@]24OO3 [Artemether] | 104 | 103 | 100 | 60.3 | 103 | 102 | 98.3 | 93.2
CNC(=O)c1ccccc1Sc1ccc2c(/C=C/c3ccccn3)n[nH]c2c1 [Axitinib] | 110 | 114 | 117 | 116 | 105 | 108 | 112 | 111
CN1CCN(CCCN2c3ccccc3Sc3ccc(Cl)cc32)CC1 [Prochlorperazine Dimaleate] | 114 | 111 | 106 | 113 | 98.7 | 99.3 | 102 | 105
C=CC[N+]1([C@H]2C[C@H]3[C@@H]4CC[C@H]5C[C@H](O)[C@@H](N6CCOCC6)C[C@]5(C)[C@H]4CC[C@]3(C)[C@H]2OC(C)=O)CCCC1 [Rocuronium bromide] | 104 | 105 | 116 | 110 | 104 | 104 | 104 | 107
NCCCC(O)(P(=O)(O)O)P(=O)(O)O [Alendronate] | 104 | 102 | 106 | 109 | 99.2 | 105 | 107 | 109
CCOC(=O)c1ccc(OC(=O)CCCCCNC(=N)N)cc1 [Gabexate mesylate] | 107 | 105 | 112 | 108 | 101 | 98.9 | 109 | 110
COc1ccc2cccc(CCNC(C)=O)c2c1 [Agomelatine] | 96.1 | 109 | 84.5 | 113 | 94.3 | 90.4 | 132 | 111
CNC[C@H](O)c1cccc(O)c1 [Phenylephrine HCl] | 110 | 108 | 102 | 109 | 110 | 108 | 117 | 118
CC(C)(CO)[C@@H](O)C(=O)NCCC(=O)O [Pantothenic acid] | 100 | 103 | 104 | 108 | 100 | 101 | 99.5 | 106
CC1(C)Cc2c(-c3ccccc3)c(-c3ccc(Cl)cc3)c(CC(=O)O)n2C1 [Licofelone] | 97.3 | 94.8 | 97.1 | 105 | 92.9 | 96.5 | 93.5 | 108
CCC[C@H](N[C@@H](C)C(=O)N1[C@H](C(=O)O)C[C@@H]2CCCC[C@@H]21)C(=O)OCC [Perindopril Erbumine] | 110 | 81 | 107 | 115 | 109 | 111 | 111 | 114
Cn1c(CNc2ccc(C(=N)N)cc2)nc2cc(C(=O)N(CCC(=O)O)c3ccccn3)ccc21 | 104 | 96 | 102 | 108 | 102 | 102 | 102 | 106
